# Screening data from PubChem BioAssay.
# Most compounds without a hit are left out; they make up all but 1.3% or so of the library.
# EPAC2 antag = qHTS for Antagonist of cAMP-regulated guanine nucleotide exchange factor 2 (EPAC2): primary screen | AID 720708, 2013 | 360,000 compounds, 0.18% hits | Potency, µM (doses to about 114 µM), actives largely listed as inhibitors | Rap guanine nucleotide exchange factor 4 (Homo sapiens), Q8WZA2 | EPAC2 GEF exchange of Rap1B-BODIPY-GDP, fluorescence; further: nearly all actives have a fitted effect of over 45% in size
# BRCA1 expr act = qHTS Assay to Identify Small Molecule Activators of BRCA1 Expression; MCF7-BRCA1-FFLuc reporter, luminescence, 48 h; response scale: scaled: vehicle 0%, 10 µM genistein 100%; Potency, µM (titrated, usually from 46.1 µM), hits mostly activators; 380,000 compounds, 1.1% hits; further: nearly all actives have a fitted effect of over 80% in size
#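 First, MCF7-BRCA1-FFLuc cells (2000/well) attach for 2 h; next, compounds are pin-added and incubated 48 h at 37 °C; finally, luciferase reagent is added and luminescence read after 15 min.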
# EPAC2 agonist = qHTS for Agonist of cAMP-regulated guanine nucleotide exchange factor 4 (EPAC2): primary screen. Rap guanine nucleotide exchange factor 4 (Homo sapiens), Q8WZA2. EPAC2 activation, biochemical qHTS; response scale: 100% = 6.5 mM cAMP response. Potency, µM (top dose mostly 154 µM), usual class: activators. 360,000 compounds, 0.079% hits; further: nearly all actives have a fitted effect of over 50% in size
#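 Guanine nucleotide exchange by EPAC2 is measured as reduced fluorescence of BODIPY-GDP once it is released from 250 nM Rap1B. Plates are read kinetically for 30 min at room temperature; results are scaled to 6.5 mM cAMP.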
# RGS4 inh = Inhibitors of Regulator of G Protein Signaling (RGS) 4: qHTS. Regulator of G-protein signaling 4 (Homo sapiens), P49798. Transcreener GDP fluorescence polarization, RGS4-accelerated GTP hydrolysis. Potency, µM (doses to about 114 µM), actives largely listed as inhibitors. 390,000 compounds, 0.039% hits; further: nearly all actives have a fitted effect of over 75% in size
#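 MLSMR compounds (23 nl, pin-transferred) preincubated 10 min at room temperature with a 500nM (2x) first reagent, then RGS4 at 900nM (2x) plus Transcreener GDP mix added; fluorescence polarization (620/688 nm) read before and after 90 min at 30 °C.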
# EPAC1 antag = qHTS for Antagonist of cAMP-regulated guanine nucleotide exchange factor 3 (EPAC1): primary screen. Rap guanine nucleotide exchange factor 3 (Homo sapiens), O95398. EPAC1 GEF assay, Rap1b-BODIPY-GDP exchange fluorescence. Potency, µM (series often up to 115 µM), hits mostly inhibitors. 360,000 compounds, 0.14% hits; further: nearly all actives have a fitted effect of over 50% in size
# Target sequence (O95398 whole entry, looked up): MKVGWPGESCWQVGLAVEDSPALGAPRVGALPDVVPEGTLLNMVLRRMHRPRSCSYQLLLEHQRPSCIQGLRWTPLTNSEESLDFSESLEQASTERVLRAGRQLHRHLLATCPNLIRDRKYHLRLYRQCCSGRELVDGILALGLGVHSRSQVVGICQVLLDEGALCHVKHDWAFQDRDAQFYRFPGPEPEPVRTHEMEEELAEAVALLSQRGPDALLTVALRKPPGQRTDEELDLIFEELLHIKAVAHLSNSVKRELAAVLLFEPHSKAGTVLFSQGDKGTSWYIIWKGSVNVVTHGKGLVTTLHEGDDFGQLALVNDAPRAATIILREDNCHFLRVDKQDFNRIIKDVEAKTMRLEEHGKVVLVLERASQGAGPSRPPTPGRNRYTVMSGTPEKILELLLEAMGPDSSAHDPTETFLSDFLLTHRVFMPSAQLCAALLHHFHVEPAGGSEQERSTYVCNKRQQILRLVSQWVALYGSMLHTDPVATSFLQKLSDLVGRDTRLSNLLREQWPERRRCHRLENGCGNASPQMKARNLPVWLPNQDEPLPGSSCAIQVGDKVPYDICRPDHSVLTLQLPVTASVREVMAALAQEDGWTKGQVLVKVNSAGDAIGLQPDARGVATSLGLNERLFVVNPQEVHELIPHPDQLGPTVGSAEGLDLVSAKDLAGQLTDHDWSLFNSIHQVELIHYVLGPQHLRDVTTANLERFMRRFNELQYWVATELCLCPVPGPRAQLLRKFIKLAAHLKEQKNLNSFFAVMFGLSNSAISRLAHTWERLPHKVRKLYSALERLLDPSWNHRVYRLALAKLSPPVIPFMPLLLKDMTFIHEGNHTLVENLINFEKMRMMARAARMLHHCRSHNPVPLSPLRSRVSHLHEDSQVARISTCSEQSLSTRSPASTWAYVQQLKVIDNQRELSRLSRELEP
# EPAC1 ag = qHTS for Agonist of cAMP-regulated guanine nucleotide exchange factor 3 (EPAC1): primary screen | Rap guanine nucleotide exchange factor 3 (Homo sapiens), O95398 | EPAC1 agonist qHTS, biochemical assay; response scale: 100% = response to 6.5 mM cAMP | Potency, µM (top dose mostly 154 µM), actives largely listed as activators | 360,000 compounds, 0.073% hits | AID 720707, 2013; further: nearly all actives have a fitted effect of over 60% in size
#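 Read-out is the fluorescence drop as BODIPY-GDP leaves Rap1B (480 nm excitation, 540 nm emission), recorded every 5 minutes over 30 minutes. Reactions held 100 nM EPAC1, 250 nM Rap1B–BODIPY-GDP and 50 uM GDP, with 6.5 mM cAMP setting full activation.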
# A number is an active result; 0 = inactive; ? = inconclusive; - = no result shown; [ ] = dose if it differs, or a comment. The call rests on the fitted dose curve; in most records, active means well fitted curve in the direction sought with a large enough effect; inconclusive means small, poorly fitted or top-dose-only effect, or another doubt; inactive means no such curve, though single readings can be large; an effect the other way counts as inactive or inconclusive.
SMILES,EPAC2 antag,BRCA1 expr act,EPAC2 agonist,RGS4 inh,EPAC1 antag,EPAC1 ag
COc1cccc(C(=O)NNC(=S)NC2CCCCC2)c1,0,0,0,0,50.1µM,0
COc1ccc(N/C=C2\CCc3ccccc3C2=O)cc1,0,?,100µM,0,0,?
COc1ccc2[nH]c(=O)c(-c3nnn(-c4ccccc4)n3)cc2c1,0,?,0,0,0,0
CC(=O)Nc1ccccc1-c1nnn(CC(=O)Nc2ccc3c(c2)OCCO3)n1,0,0,0,0,0,0
COc1cc(/C=N/N2CCN(c3ccccc3OC)CC2)ccc1O,0,0,0,0,0,0
CC(C)c1ccc(-c2nc(N3CCCC3)nc3n[nH]c(N)c23)cc1,0,0,0,0,0,0
CCc1ccc(CN(C)C(=O)c2cc(COc3ccc(OC)cc3Cl)on2)nc1,0,8.9µM,0,0,0,0
O=C(CN1CCN(Cc2ccccc2Cl)C1=O)NC1CCCCCC1,0,11µM,0,0,0,0
Cc1ccc(CONC(=O)c2cccc(C)c2)cc1,0,8.9µM,0,0,0,0
Cc1ccc2cc(CCNC(=O)c3ccco3)c(=O)[nH]c2c1,0,13µM,0,0,0,0
CC1C(c2ccccc2)=NNc2nc3c(c(=O)n(C)c(=O)n3C)n21 (configuration not stated),0,0,0,0,0,0
O=C(Nc1nnc(C2CCCCC2)s1)c1ccc(Br)s1,0,5µM,0,0,0,0
CN(C)CCCN=c1cc(-c2ccccc2)oc2ccc(Cl)cc12,0,11µM,0,0,0,0
COc1ccc(OCc2cc(C(=O)N(C)Cc3nnc(C)o3)no2)c(Cl)c1,0,7.1µM,0,0,0,0
Cc1ccc2oc(C(=O)NCCC3CCCCO3)c(C)c2c1 (configuration not stated),0,0,0,0,0,0
Cc1ccc(N=Cc2sc(O)c3ccccc23)c(C)c1,0,3.2µM,100µM,0,0,0
CCN(CC)c1ccc(/C=C(\C#N)C(=O)c2ccc(Br)cc2)cc1,0,0,100µM,0,0,112µM
Cc1ccc(C(=O)NCc2ccc(F)cc2)s1,0,0,0,0,0,0
O=C(Nc1cccc([N+](=O)[O-])c1)c1ccc2c(c1)OCCO2,0,13µM,0,0,0,0
CCOc1ccc(NS(=O)(=O)c2ccc3[nH]c4c(c3c2)CCCC4)cc1,-,-,-,0,-,-
CCCCCCn1cnc2c(oc3nc4c(cc32)CCCC4)c1=O,0,3.55µM,0,0,0,0
O=C(NCc1ccccc1)c1cc(C2CCCCN2C(=O)OCCF)on1 (configuration not stated),0,0,0,-,0,0
O=C(CSc1nc2c(cnn2-c2ccc(F)cc2)c(=O)[nH]1)N1CCCCC1,0,0,0,0,0,0
Cc1cc2nc(-c3ccc(SCc4ccccc4C#N)nc3)[nH]c2cc1C,0,0,0,0,0,0
CCCCn1c(N)c(N(CC(C)C)C(=O)C2CCN(S(=O)(=O)c3ccc(C)c(C)c3)CC2)c(=O)[nH]c1=O,0,0,0,0,50.1µM,0
SMILES,EPAC2 antag,BRCA1 expr act,EPAC2 agonist,RGS4 inh,EPAC1 antag,EPAC1 ag
CCOC(=O)c1sc2nc3n(c(=O)c2c1C)CCC3,0,0,0,0,0,0
O=C(NC(=S)Nc1ccc2c(c1)OCO2)c1ccccc1,0,?,0,?,0,0
O=C(NC(=S)Nc1ccccc1[N+](=O)[O-])c1ccccc1Cl,0,12.6µM,0,0,0,0
O=C(CCC(=O)c1ccc[nH]1)c1ccc(Cl)cc1,0,7.1µM,0,0,0,0
c1ccc2c(c1)OCc1cn[nH]c1-2,0,0,0,0,0,0
COc1ccc(-c2nnc(N)s2)cc1,0,0,0,0,0,0
O=C1/C(=C/c2cccnc2)SC(=S)N1NS(=O)(=O)c1ccccc1,0,0,0,0,?,0
COc1ccc(C(=O)CSC(=S)N2CCCCC2)cc1,0,3.16µM,0,-,0,0
COc1ccc(-c2coc3cc(OC(C)=O)c(OC)cc3c2=O)cc1,0,10µM,0,0,0,0
COc1ccc2ccccc2c1/C=N/Nc1cccc(C(=O)O)c1,?,3.55µM,0,0,0,0
COc1ccc2c(c1)CC/C(=C\Nc1ccc3c(c1)OCO3)C2=O,0,3.2µM,?,0,0,?
COc1ccc(/C(N)=N/OC(=O)C2CCCCC2)cc1OC,0,2.8µM,0,0,0,0
NC(=O)c1ccc(-n2nnnc2SCC(=O)c2ccc(O)c(O)c2)cc1,0,0,0,0,?,0
COc1cc(-c2nnc(SCc3ccccc3Cl)o2)cc(OC)c1OC,0,0,0,0,0,0
Cc1cc(N=Cc2cc(Cl)ccc2O)no1,0,0,0,0,0,0
Cc1ccc(N=Cc2sc(O)c3ccccc23)cc1,0,0,0,0[11.4 µM],0,0
COc1ccc2cc(CCNC(=O)c3ccco3)c(=O)[nH]c2c1,0,0,0,0,0,0
COc1ccc(S(=O)(=O)N=N/C=C2\C=CC=CN2O)cc1OC,0,0,0,-,0,0
CCOC(=O)c1ccc2[nH]c3c(c2c1)CCCC3C(=O)OCC (configuration not stated),0,0,0,0,0,0
CC(C)C1Nc2ccc(S(N)(=O)=O)cc2C2C=CCC21 (configuration not stated),0,0,0,0,0,0
